# Experimental data: PubChem BioAssay AID2284140 (EPA ToxCast)
# Calls of active or inactive are those of the source. Rule for the calls: active = hit-call score of the fitted dose curve at least 0.9, where 1 is the maximum; inactive = score below 0.9.
# Target: Tyrosine-protein kinase SYK (Homo sapiens) (UniProt P43405)
# Experiment: ERF_FR_ENZ_hSYK: Eurofins (ERF) Enzymatic Radiometric [Km ATP] KinaseProfiler LeadHunter Assay for human Syk Tyrosine Kinase
# Method: ERF_FR_ENZ_hSYK is a biochemical, single-readout assay that uses extracted gene-proteins in a cell-free assay. Measurements were taken 0.5 hour after chemical dosing in a 96-well plate. See Syk Human TK Kinase Enzymatic LANCE Assay [Km ATP], Cerep.ERF_FR_ENZ_hSYK is an assay component calculated from the ERF_FR_ENZ_hSYK assay. It is designed to measure enzyme activity using a type of enzyme reporter as detected by fluorescence intensity with LANCE technology.Data from the assay component ERF_FR_ENZ_hSYK was analyzed at the assay endpoint, ERF_FR_ENZ_hSYK, in the positive analysis fitting direction relative to DMSO as the negative control and baseline of activity. Using a type of enzyme reporter, loss-of-signal activity can be used to understand changes in enzymatic activity as they relate to gene SYK. To generalize the intended target to other relatable targets, this assay endpoint is annotated to the kinase intended target family, where the subfamily is spleen tyrosine kinase.
# Syk (h) is incubated with 50 mM Tris pH 7.5, 0.1 mM EGTA, 0.1 mM Na3VO4, 0.1% […], 0.1 mg/ mL poly(Glu, Tyr) 4:1, 10 mM MgAcetate and [gamma-33P]-ATP (specific activity and concentration as required). The reaction is initiated by the addition of the Mg/ATP mix. After incubation for 40 minutes at room temperature, the reaction is stopped by the addition of phosphoric acid to a concentration of 0.5%. […]
row,SMILES,outcome
1,O=C(/C=C/c1ccc(O)cc1)CC(=O)/C=C/c1ccc(O)cc1,inactive
